According to PubChem BioAssay (NCATS):
Results filed as inconclusive are left out. Activity calls are given as the source filed them. Unless noted, calls come from the whole dose curve; as a rule, active = well fitted curve in the direction sought with a large enough effect; inconclusive = small, poorly fitted or top-dose-only effect, or another doubt; inactive = no such curve, though single readings can be large; an effect the other way counts as inactive or inconclusive.

How the values were obtained:
[1] = Cell Viability - MRC5 (AID 434; calls by dose curve;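 note: potency is the fitted concentration of half-maximal effect; cells exposed to compound for 40 hours at 37 °C; potency reflects cytotoxicity seen as loss of intracellular ATP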); details: MRC5 lung fibroblast viability, qHTS
Outline: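 ATP luminescence read-out (CellTiter-Glo, 20 min RT) after 40 hr, 37 °C compound exposure of 1500 MRC5 cells/well. Data normalized to DMSO (basal) and 100 uM tamoxifen (100% inhibition); AC50 from standard Hill equation.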

[2] = biological target: Mitogen-activated protein kinase 10 (Mus musculus) (UniProt Q61831); assay: JNK3 AlphaScreen Assay (AID 530; active = well fitted curve in either direction with a large enough effect, not every such curve was filed as active;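 note: kinase came from lysate of stimulated human HepG2 cells; signal reports phosphorylation of biotinylated GST-cJun 1-79 at Ser73 with 10 µM ATP; % is set by controls: 0 for no effect and ±100 for the full control effect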); details: JNK3 lysate, c-Jun phosphorylation; series mostly up to 57.1 µM
Outline: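 HepG2 lysate (IL-1b/TNFa pre-activated) + biotin-GST-cJun 1-79 + anti-pSer73 cJun; cpd titration, 15 min RT; ATP 10 uM start; Tris pH 7.6, MgCl2, DTT, vanadate; beads in EDTA buffer; AlphaScreen.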

[3] = MultiTox-Fluor Cytotoxicity Assay - LYMP1-001 - Live Cells (AID 947); details: LYMP1-001 lymphoblastoid cells, live-cell protease fluorescence viability; series mostly up to 92.2 µM;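 note: 0% = DMSO only and full inhibition = tetraoctylammonium bromide control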
[4] = MultiTox-Fluor Cytotoxicity Assay - LYMP1-003 - Dead Cells (AID 961); details: LYMP1-003 lymphoblastoid cells, dead-cell protease fluorescence; series mostly up to 92.2 µM;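 note: 0% = DMSO and 100% = tetraoctylammonium bromide; nearly all actives have a fitted effect of over 70% in size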
Outline: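 Human lymphoblastoid LYMP1-003 cells (2500/well) were treated with compounds for 16 hr at 37 C in complete medium. Dead-cell protease release was read by bis-AAF-R110 fluorescence (Ex/Em 485/520). AC50 came from Hill fits, normalized to DMSO and 15 uM tetraoctylammonium bromide.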

[5] = MultiTox-Fluor Cytotoxicity Assay - LYMP1-003 - Live Cells (AID 962); details: LYMP1-003 lymphoblastoid cells, MultiTox-Fluor live-cell protease fluorescence; series mostly up to 92.2 µM;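 note: cells exposed to compound for 16 hours at 37 °C; 0% = DMSO only and full loss = 92 µM tetraoctylammonium bromide; cytotoxic hits lower the live-cell protease signal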
Outline: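 Readout: live-cell fluorescence (Ex/Em=405/510) from GF-AFC cleavage after 60 min MultiTox-Fluor reagent at room temperature. Lymphoblastoid LYMP1-003 cells, 16 hr compound treatment, 37 C. Concentration-response fitted to standard Hill equation for AC50.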

[6] = Cell Viability - LYMP1-003 - Assay at 40 hr (AID 964); details: LYMP1-003 lymphoblastoid viability; series mostly up to 92.2 µM; note: % is set by controls: 0 for no effect and ±100 for the full control effect; nearly all actives have a fitted effect of over 60% in size
Outline: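 LYMP1-003 lymphoblastoid cells, 2500/well; 5 hr preincubation, 40 hr compound exposure, 37 C; CellTiter-Glo 30 min RT; luminescence; Hill-fit AC50. Positive control tetraoctylammonium bromide.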

[7] = Cell Viability - LYMP2-011 (AID 969); details: LYMP2-011 lymphoblastoid cells viability; series mostly up to 92.2 µM;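 note: cells exposed to compound for 24 hours; 0% = DMSO only and full inhibition = 92 µM tetraoctylammonium bromide; nearly all actives have a fitted effect of over 60% in size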
Outline: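 Luminescent ATP read-out (CellTiter-Glo, 30 min RT) after 24 hr compound exposure at 37 C in human lymphoblastoid cells, 2500 cells/well. Decreasing ATP indicates cytotoxicity; AC50 from standard Hill fit.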

[8] = Cell Viability - LYMP2-013 (AID 970); details: LYMP2-013 lymphoblastoid cells viability; series mostly up to 92.2 µM;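 note: 0% = DMSO only and full inhibition = tetraoctylammonium bromide control; nearly all actives have a fitted effect of over 55% in size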
Outline: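 CellTiter-Glo luminescence (cellular ATP) read after 30 min at RT. Cells: human lymphoblastoid line, 2500/well, 24 hr compound exposure at 37 C. Tetraoctylammonium bromide positive control; AC50 via standard Hill fit of qHTS titrations.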

[9] = Cell Viability - LYMP2-015 (AID 971); details: LYMP2-015 lymphoblastoid cell viability; series mostly up to 92.2 µM;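 note: 0% = DMSO only and full effect = 92 µM tetraoctylammonium bromide; nearly all actives have a fitted effect of over 55% in size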
Outline: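 qHTS cytotoxicity: 2500 cells/well, 5 hr 37 C, compound 24 hr 37 C, CellTiter-Glo 30 min RT, luminescence. Loss of ATP = toxicity; AC50 via standard Hill fit.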

[10] = Cell Viability - LYMP2-021 (AID 974); details: LYMP2-021 lymphoblastoid cells viability; series mostly up to 92.2 µM;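 note: compound exposure lasts 24 hours at 37 °C; % is set by controls: 0 for no effect and ±100 for the full control effect; nearly all actives have a fitted effect of over 55% in size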
Outline: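 ATP luminescence (CellTiter-Glo, 30 min RT) after 24 h compound exposure at 37 C; 2500 human lymphoblastoid cells/well, 5 h settle beforehand. Cytotoxicity = concentration-dependent ATP drop, AC50 by Hill fit.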

[11] = Cell Viability - LYMP2-002 (AID 977); details: LYMP2-002 lymphoblastoid cell viability, qHTS; series mostly up to 92.2 µM;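 note: plate controls were DMSO only for no effect and 92 µM tetraoctylammonium bromide for full effect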
Outline: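 Human lymphoblastoid cells, 2500/well, complete medium; 5 h 37 C settle; compound 24 h 37 C; CellTiter-Glo, 30 min RT; luminescence. Decrease in ATP = cytotoxicity; AC50 via Hill equation.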

[12] = Cell Viability - LYMP2-018 (AID 985); details: LYMP2-018 lymphoblastoid cells, viability (qHTS); series mostly up to 92.2 µM;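 note: plate controls were DMSO only for no effect and tetraoctylammonium bromide at 92 µM for full effect; nearly all actives have a fitted effect of over 50% in size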
Outline: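 2500 cells/well; 5 hr 37 C; cmpd 24 hr 37 C, complete medium; CellTiter-Glo 30 min RT; luminescence. Tetraoctylammonium bromide positive control. AC50 via Hill fit.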

[13] = biological target: Thyroid hormone receptor beta (Homo sapiens) (UniProt P10828); assay: qHTS assay for small molecule antagonists of thyroid hormone receptor beta signaling (AID 588547; active = well fitted inhibition curve with a large enough effect in the signal ratio, with a control signal flat, not every such curve was filed as active; the % refers to the signal ratio;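 note: cells stimulated with 0.4 nM T3 agonist during compound exposure; % is set by controls: 0 for no effect and ±100 for the full control effect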); details: TR-UAS-bla HEK293, beta-lactamase ratio, antagonist mode, 18 h
Sequence of Thyroid hormone receptor beta (Homo sapiens) (P10828 whole entry, looked up): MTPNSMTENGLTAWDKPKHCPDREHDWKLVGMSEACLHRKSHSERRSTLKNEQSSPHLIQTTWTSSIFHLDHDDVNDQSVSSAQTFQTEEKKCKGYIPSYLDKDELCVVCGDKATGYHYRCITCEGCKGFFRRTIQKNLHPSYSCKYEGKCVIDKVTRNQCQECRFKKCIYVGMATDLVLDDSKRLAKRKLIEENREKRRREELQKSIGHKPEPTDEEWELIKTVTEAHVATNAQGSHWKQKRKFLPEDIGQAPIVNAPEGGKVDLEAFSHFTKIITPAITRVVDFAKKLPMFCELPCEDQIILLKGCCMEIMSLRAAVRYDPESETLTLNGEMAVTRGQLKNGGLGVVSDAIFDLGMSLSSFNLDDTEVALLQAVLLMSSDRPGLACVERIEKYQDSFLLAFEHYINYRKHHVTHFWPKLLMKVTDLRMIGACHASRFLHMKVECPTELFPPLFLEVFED
Outline: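 TR-UAS-bla GripTite HEK293 cells in 2% charcoal/dextran FBS medium; compounds 0.59 nM to 92 uM with T3 at 0.4nM final, 18 h at 37 C. Beta-lactamase read by CCF4 fluorescence (460/530 nm); Hill fits gave IC50 and efficacy.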

[14] = qHTS assay for small molecule antagonists of the retinoid-related orphan receptor gamma (ROR-gamma) signaling pathway - cell viability counter screen (AID 720652; active = well fitted curve in the direction sought with a large enough effect in the repeat runs; an effect the other way counts as inactive or inconclusive;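 note: CHO reporter cells with doxycycline-induced ROR-gamma expression; compound exposure lasted 16 hr before ATP read; % is set by controls: 0 for no effect and ±100 for the full control effect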); details: RORgamma reporter cell line viability counter screen; series mostly up to 92.2 µM
Outline: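 CHO RORE-LUC/TET-ROR line, 1,000 cells/well, 37 C 5% CO2 5 hr; cpd or DMSO + doxycycline induction, 16 hr. CellTiter-Glo, 30 min RT, luminescence = ATP content.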

[15] = qHTS assay for small molecule activators of the human pregnane X receptor (PXR) signaling pathway (AID 720659; call rule not given here; note: 0% is about no effect); details: DPX-2 HepG2 CYP3A4-luciferase, 24 h; series mostly up to 92.3 µM
[16] = Cell Viability - LYMP2-001 (AID 921); details: LYMP2-001 lymphoblastoid cell viability; series mostly up to 92.2 µM;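 note: 0% = DMSO only and full inhibition = tetraoctylammonium bromide control wells; nearly all actives have a fitted effect of over 70% in size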
Outline: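 qHTS, 1536-well; lymphoblastoid cells, 24 hr compound, 37 C; ATP by CellTiter-Glo, 30 min RT; luminescence; Hill-fit AC50.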

[17] = Cell Viability - LYMP2-010 (AID 981); details: LYMP2-010 lymphoblastoid cell viability, qHTS; series mostly up to 92.2 µM;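 note: cells exposed to compound for 24 hours at 37 °C; % is set by controls: 0 for no effect and ±100 for the full control effect; nearly all actives have a fitted effect of over 55% in size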
Outline: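 qHTS cytotoxicity, 1536-well: 2500 cells/well, 5 hr settle, 24 hr compound at 37 C, CellTiter-Glo 30 min RT, luminescence read. Decrease in ATP = toxicity; AC50 via standard Hill equation. Positive control tetraoctylammonium bromide.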

[18] = biological target: Vitamin D3 receptor (Homo sapiens) (UniProt P11473); assay: qHTS assay for small molecule antagonists of vitamin D receptor signaling (AID 588541; calls by dose curve;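 note: receptor activated by calcitriol during compound treatment; % is set by controls: 0 for no effect and ±100 for the full control effect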); details: HEK293T VDR-UAS-bla, beta-lactamase ratio, antagonist mode; series mostly up to 76.7 µM
Sequence of Vitamin D3 receptor (Homo sapiens) (P11473 whole entry, looked up): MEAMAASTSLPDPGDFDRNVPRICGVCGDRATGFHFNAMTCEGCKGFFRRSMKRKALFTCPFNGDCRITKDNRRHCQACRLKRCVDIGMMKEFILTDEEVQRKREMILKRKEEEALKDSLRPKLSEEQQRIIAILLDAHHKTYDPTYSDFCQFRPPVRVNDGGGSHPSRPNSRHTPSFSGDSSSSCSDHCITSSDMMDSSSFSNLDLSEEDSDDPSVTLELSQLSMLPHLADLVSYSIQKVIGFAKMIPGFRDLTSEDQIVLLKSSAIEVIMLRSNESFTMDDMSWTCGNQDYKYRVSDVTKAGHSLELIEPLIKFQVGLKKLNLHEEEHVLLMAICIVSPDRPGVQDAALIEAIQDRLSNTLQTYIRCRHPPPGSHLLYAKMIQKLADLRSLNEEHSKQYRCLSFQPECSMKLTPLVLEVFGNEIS
Outline: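 VDR-UAS-bla HEK293T cells in 2% charcoal-stripped FBS were stimulated with 1-alpha,25-dihydroxyvitamin D3 (3 nM final) plus compound for 16 h at 37 C. The beta-lactamase CCF4 readout was normalized to 50 nM agonist and DMSO, and Hill fits gave IC50.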

[19] = biological target: Vitamin D3 receptor (Homo sapiens) (UniProt P11473); assay: qHTS assay for small molecule agonists of vitamin D receptor signaling (AID 588543; calls by dose curve;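 note: 0% = DMSO basal and 100% = reference agonist control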); details: HEK293T VDR-UAS-bla, beta-lactamase ratio, 16 h; series mostly up to 76.8 µM
Outline: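 qHTS in agonist mode: compound titrations stimulate a VDR-driven β-lactamase reporter in HEK293T cells over 16 h at 37 °C. Response normalized to 50 nM 1α,25-dihydroxyvitamin D3 = 100%, DMSO = 0%; Hill fitting gives EC50 and maximal response.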

[20] = Cell Viability - LYMP2-022 (AID 987); details: LYMP2-022 lymphoblastoid cell viability; series mostly up to 92.2 µM
Outline: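 Luminescent ATP read-out (CellTiter-Glo, 30 min, RT) after 24 hr, 37 C compound exposure of 2500 human lymphoblastoid cells/well in complete medium. Cytotoxicity taken as concentration-dependent ATP loss; AC50 from standard Hill equation.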

C/C=C/CC#N
inactive: Potency [1] > 92 µM | Potency [2] | outcome [3] | Potency [4] | outcome [5] | Potency [6] | Potency [7] | Potency [8] | Potency [9] | Potency [10] | Potency [11] | Potency [12] | activity change % (negative = inhibition) [13] 15.6% | Potency [14] | outcome [15]

O=Cc1ccc2c(c1)OCO2
inactive: Potency [1] > 92 µM | Potency [2] | Potency [16] | Potency [4] | outcome [5] | Potency [6] | Potency [7] | Potency [8] | Potency [10] | Potency [11] | Potency [17] | Potency [12] | outcome [18] | outcome [19] | activity change % (negative = inhibition) [13] 5.85% | Potency [14] | outcome [15]

CCCCC(CC)COC(=O)c1ccc(C(=O)OCC(CC)CCCC)c(C(=O)OCC(CC)CCCC)c1 (stereo not given)
inactive: Potency [1] > 92 µM | outcome [3] | outcome [5] | Potency [6] | Potency [7] | Potency [8] | Potency [11] | Potency [17] | Potency [12] | outcome [18] | outcome [19] | activity change % (negative = inhibition) [13] 11.5% | Potency [14] | outcome [15]

CC(C)OS(C)(=O)=O
inactive: Potency [1] > 92 µM | Potency [2] | Potency [16] | outcome [3] | Potency [4] | outcome [5] | Potency [7] | Potency [8] | Potency [9] | Potency [10] | Potency [11] | Potency [17] | Potency [12] | Potency [20] | outcome [18] | outcome [19] | Potency [14] | outcome [15]

CCCCOC(C)=O
inactive: Potency [1] > 92 µM | Potency [2] | Potency [16] | outcome [3] | Potency [4] | outcome [5] | Potency [6] | Potency [7] | Potency [8] | Potency [9] | Potency [10] | Potency [11] | Potency [17] | Potency [12] | Potency [20] | activity change % (negative = inhibition) [13] 1.15% | Potency [14]

O=Cc1ccc(Cl)cc1Cl
inactive: Potency [1] > 92 µM | Potency [2] | Potency [16] | outcome [3] | Potency [4] | Potency [6] | Potency [8] | Potency [9] | Potency [10] | Potency [17] | Potency [12] | Potency [20] | outcome [18] | outcome [19] | activity change % (negative = inhibition) [13] 0.009% | Potency [14] | outcome [15]

Nc1cc(Cl)ccc1O
inactive: Potency [1] > 92 µM | Potency [2] | Potency [16] | outcome [3] | outcome [5] | Potency [7] | Potency [8] | Potency [10] | Potency [12] | outcome [19]

Cc1ccc([N+](=O)[O-])cc1
inactive: Potency [1] > 92 µM | Potency [2] | Potency [16] | Potency [4] | outcome [5] | Potency [6] | Potency [7] | Potency [8] | Potency [9] | Potency [11] | Potency [17] | Potency [12] | outcome [18] | outcome [19] | activity change % (negative = inhibition) [13] 0.221% | Potency [14] | outcome [15]

CC(C)[N+](=O)[O-]
inactive: Potency [1] > 92 µM | Potency [2] | Potency [16] | outcome [3] | Potency [4] | Potency [6] | Potency [9] | Potency [10] | Potency [11] | Potency [12] | Potency [20] | outcome [18] | outcome [19] | activity change % (negative = inhibition) [13] 5.36% | outcome [15]
